These compounds were tested on Plasmodium falciparum NF54 gametocytes (assay: viability index relative to DMSO control (fraction); higher = less gametocyte killing). Settings: gametocyte stage: Stage III viability index; 12.5 µM; incubation time: 72 h.
Method in brief: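 P. falciparum NF54 gametocytes of each stage (I–V), in serum-containing medium (0.50% gametocytemia, 1.25% hematocrit, 40 µl), were incubated with compound at 12.5 µM in 384-well plates for 72 hr at 37°C under low oxygen. Wells received 5 µl of 5 µM MitoTracker Red CMXRos for 20 min. Then 5 µl was moved into 40 µl of 500 nM dye in serum-free medium and imaged after 30 min (three fields). The viability index was the gametocyte particle count divided by the plate mean of DMSO wells.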

Point of comparison: `CCCCCn1c(=N)n(CC(O)COc2cccc(C)c2)c2ccccc21` (stereo not drawn), viability index 0.32. Against it:
- CCOc1ccc(N2C(N)=NC(N)=NC2(C)C)cc1 — higher, 0.844
- COCCNC(=O)c1ccc(OC2CCN(Cc3ccc(F)c(F)c3)CC2)c(Cl)c1 — higher, 1.07
- CCOC(=O)c1cnc2c(C)cc(C)cc2c1Nc1ccc(OC)c(OC)c1 — higher, 1.19
- CN1CCN(c2ncnc3c2[nH]c2ccc(Cl)cc23)CC1 — higher, 0.92
- CCOC(=O)c1ccc2nc(-c3ccccc3)cc(O)c2c1 — higher, 0.761
- COc1ccc(-c2c(C)nn3c(N)c(C#N)cnc23)cc1OC — lower, 0.0325
- Cc1cc(Nc2cccc(F)c2)nc(NCc2ccccc2)n1 — higher, 0.825
- Cc1ccc(-c2cc3c(nn2)-c2ccccc2C3=O)cc1 — higher, 0.74
- CCOC(=O)C1=C(c2ccccc2)N=c2sc(=Cc3cc(C)n(-c4ccc(F)cc4)c3C)c(=O)n2C1c1cccc(OC)c1OC (stereo not drawn) — higher, 0.996
- CC1CCN(Cc2ccc(NC(=O)c3cc4ccc5cccnc5c4[nH]3)cc2)CC1 — higher, 0.902
- COc1cc(SC)ccc1C(=O)N1CCCC(C)C1 (stereo not drawn) — higher, 1.17
- O=C(Nc1ccc(N2CCN(Cc3ccccc3)CC2)cc1)c1cccs1 — higher, 0.795
- CCN(Cc1ccccc1)C1CCN(Cc2cc(Br)ccc2O)CC1 — higher, 0.573
- c1ccc2c(NCCc3c[nH]c4ccccc34)c3ccccc3nc2c1 — higher, 0.609
- CN(C)c1ccc(-c2nc3cc(N)ccc3[nH]2)cc1 — higher, 0.962
- N=c1c2ccccc2nnn1-c1cccc(C(F)(F)F)c1 — higher, 1.02
- O=C(Nc1cccc(-c2nc3ccccc3[nH]2)c1)c1cccc(NC(=O)c2ccco2)c1 — higher, 1.01
- COc1ccc2nc(N)nc(C)c2c1 — higher, 0.685
- CCOC(=O)c1cn(CC)c2cc(N(C)CCc3ccc(OC)c(OC)c3)c(F)cc2c1=O — higher, 0.912
- N=c1n(CCN2CCCCC2)c2ccccc2n1CC(=O)c1ccc(Cl)c(Cl)c1 — higher, 0.848
- Fc1ccc2[nH]c3c(NCCCN4CCOCC4)ncnc3c2c1 — higher, 0.873
- COc1ccc(C2c3ccc4ccccc4c3Oc3ncn(CCCn4ccnc4)c(=N)c32)cc1OC (stereo not drawn) — higher, 0.441
- CCCCc1ccc(NS(=O)(=O)c2cc3c4c(c2)CCN4C(=O)CC3)cc1 — higher, 0.992
- COc1ccc(C(=O)Nc2nonc2-c2ccc(OC)c(OC)c2)cc1Cl — higher, 0.487
- Cc1ccc(CN2CCC(C(=O)Nc3ccc(-c4cc5ccccc5[nH]4)cc3)CC2)o1 — higher, 0.43
- COc1ccc(Br)cc1C1Nc2ccc3ccccc3c2C2=C1C(=O)CC(c1ccccc1)C2 (stereo not drawn) — higher, 0.873
- CCCCC(O)(c1ccc(Cl)cc1)C(CN1CCOCC1)c1ccc(Cl)cc1 (stereo not drawn) — higher, 0.871
- COc1ccc(N2CCN(C(CNC(=O)CC(C)(C)C)c3ccc4c(c3)OCO4)CC2)cc1 (stereo not drawn) — higher, 1.02
- Cc1sc(NC(=O)c2ccccc2)c(C(c2cccs2)N2CCN(c3ccccc3)CC2)c1C (stereo not drawn) — higher, 0.905
- O=C(Nc1nc(-c2ccccn2)cs1)c1ccccc1Br — lower, 0.147
- CN(C)CCCNc1c2ccccc2nc2ccccc12 — lower, 0.0835
- O=C(NCc1ccco1)C1CCN(S(=O)(=O)c2ccc(Cl)cc2)CC1 — higher, 1.03
- O=C(Nc1ccccc1O)c1ccc(-c2ccc(Cl)cc2Cl)o1 — higher, 0.6
- O=C(NC1CCN(Cc2ccccc2)CC1)c1cc2nc(-c3ccc(Cl)s3)cc(C(F)(F)F)n2n1 — higher, 0.843
- COc1cc2c(cc1OC)C1=NNC(=O)C1=NC(C)(C)C2 — lower, 0.0707
- O=C(Nc1ccc(CN2CCOCC2)cc1)c1ccc(-c2cc(Cl)ccc2Cl)o1 — higher, 1.15
- CC(NCc1ccccc1)c1cc(Cl)ccc1O (stereo not drawn) — higher, 0.44

Reference: the supplement of paper PMC4723716
